# Experimental data as given in PubChem BioAssay (EPA / NIEHS).
# Records with an inconclusive call do not appear. The source made the active and inactive calls. Rule for the calls, unless noted: active = hit-call score of the fitted dose curve at least 0.9, where 1 is the maximum; inconclusive = response in the unintended direction; inactive = score below 0.9.
# Assays:
# [1] = VALA_MIGHUV2_WoundArea: VALA Sciences human Umbilical Vein Endothelial Cell Migration (MIGHUV) Assay, Area of Scratch Wound after Recovery (AID 2284316)
# How it was run: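 HUVEC seeded at 9000 cells/well, scratched after 24 h; test chemical added within 30 min, 6-point concentration response in triplicate (0.1% DMSO vehicle). After 24 h wound recovery, cells fixed and Hoechst-stained nuclei in wound area imaged; Cytochalasin D reference control.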
# IYD (gene 389434) = assay: CCTE_GLTED_hIYD: CCTE's human Iodotyrosine Deiodinase (xIYD) Inhibition Assay, Great Lakes Toxicology and Ecology Division (GLTED) Lab (AID 2284317);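 note: cell-free human IYD enzyme made in baculovirus insect cells; iodide freed from monoiodotyrosine measured by cerium arsenite color change at 420 nm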
# How it was run: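 Absorbance change at 420 nm from the iodide-catalysed cerium-arsenic reaction reports free iodide released by human IYD from monoiodotyrosine. Enzyme, substrate and chemical are incubated 3 h; loss of signal is fitted relative to DMSO baseline.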
# [2] = CCTE_Deisenroth_5AR_NBTE_donor: CCTE's 5alpha-reductase NanoBRET Target Engagement Assay […], Deisenroth Lab (AID 2284319; active = hit-call score of the fitted dose curve at least 0.9, where 1 is the maximum; inactive = score below 0.9); settings: actives raise or lower the signal
# How it was run: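 Donor NanoLuc luminescence at 460-20 nm is the read-out, serving artifact detection. Transiently expressed SRD5A2-NanoLuc in HEK293T; 5 h total chemical exposure, testosterone tracer added for the final 2 h; fitting bidirectional relative to DMSO baseline.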
# SRD5A2 (gene 6716) = assay: CCTE_Deisenroth_5AR_NBTE_ratio: CCTE's 5alpha-reductase NanoBRET Target Engagement Assay - Ratio, Deisenroth Lab (AID 2284322; active = hit-call score of the fitted dose curve at least 0.9, where 1 is the maximum; inactive = score below 0.9); settings: actives raise or lower the signal
# How it was run: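 HEK293T transiently expressing SRD5A2-NanoLuc; cells exposed to chemical (8-point, 10 nM - 29.9 uM) for 5 h total, testosterone tracer added for final 2 h. NanoBRET acceptor/donor ratio (650/460 nm), bidirectional fit vs DMSO.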
# [3] = VALA_TUBHUV_Antagonist_TubuleLength: VALA Sciences human Umbilical Vein Endothelial Tubule Formation (TUBHUV) Antagonism Assay (AID 2284325)
# How it was run: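 HUVEC–HDF co-culture (1:3) pre-grown 3 days with 10 ng/ml VEGF, then 3 days with compound plus VEGF. Fixed, nuclear and CD31 stained; total tubule length by imaging versus 0.1% DMSO; suramin 100 uM positive control.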
# [4] = VALA_MIGHUV1_ScratchOnly_CellCount: Viability Assessment in the VALA Sciences human Umbilical Vein Endothelial Cell Migration (MIGHUV) Assay, Scratch Wound Inhibited Recovery (AID 2284327)
# How it was run: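 HUVEC scratched after 24 h culture, chemical added within 30 min at 6 concentrations in triplicate (0.1% DMSO vehicle). After 24 h recovery, fixed cells were counted by Hoechst nuclear imaging in the wound area.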
# [5] = VALA_TUBIPS_Antagonist_CellCount: Viability Assessment in the VALA Sciences human iPS-derived Endothelial Tubule Formation (TUBIPS) Antagonism Assay (AID 2284335)
# [6] = VALA_MIGHUV1_ScratchOnly_WoundArea: VALA Sciences human Umbilical Vein Endothelial Cell Migration (MIGHUV) Assay, Area of Scratch Wound Inhibited Recovery (AID 2284336)
# How it was run: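 HUVEC monolayers (9000 cells/well) were scratched after 24 h, dosed within 30 min (six concentrations, triplicate, 0.1% DMSO), allowed 24 h recovery, then fixed. Hoechst-stained nuclei in the wound imaged; cytochalasin D as reference.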
# [7] = VALA_TUBHUV_Agonist_TubuleLength: VALA Sciences human Umbilical Vein Endothelial Tubule Formation (TUBHUV) Agonism Assay (AID 2284337)
# How it was run: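 HUVEC co-cultured with fibroblasts (1:3) 3 days in 10 ng/ml VEGF, then 3 days with compound plus VEGF; 0.1 % DMSO neutral control. Fixed, nuclear and CD31 stained; tubule length by fluorescence imaging.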
# [8] = VALA_TUBIPS_Agonist_CellCount: Viability Assessment in the VALA Sciences human iPS-derived Endothelial Tubule Formation (TUBIPS) Agonism Assay (AID 2284338)
# SERPINA7 (gene 6906) = assay: CCTE_GLTED_hTBG: CCTE's human Thyroxine-binding Globulin (TBG) Inhibition Assay, Great Lakes Toxicology and Ecology Division (GLTED) Lab (AID 2284343);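 note: active chemicals lower fluorescence versus DMSO baseline by displacing probe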
# How it was run: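 hTBG + test chem, 2 h; ANSA probe displacement; fluorescence readout ex380/em475; DMSO = neg ctrl/baseline; cell-free.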
# [9] = CCTE_Deisenroth_5AR_NBTE_acceptor: CCTE's 5alpha-reductase NanoBRET Target Engagement Assay - Autofluorescence Screen, Deisenroth Lab (AID 2284321; active = hit-call score of the fitted dose curve at least 0.9, where 1 is the maximum; inactive = score below 0.9;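 note: compound fluorescence in the acceptor channel under 460 nm excitation flags autofluorescence artifacts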); settings: actives raise or lower the signal
# How it was run: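 Autofluorescence check: ToxCast chemicals, nominal 100 uM, excitation 460 nm, n=3 runs. Acceptor fluorescence endpoint, bidirectional fit relative to DMSO. Parent assay in HEK293T, 5 h post-dose.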
# [10] = CCTE_Mundy_HCI_iCellGluta_NOG_NeuriteLength: CCTE's Neurite Outgrowth Assay in iCellGluta cells for Neurite Length, Mundy Lab (AID 2284318)
# How it was run: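 Automated high-content imaging of betaIII-tubulin (Alexa Fluor-488) and Hoechst-stained cells gave neurite length, normalized to the DMSO baseline.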
# [11] = TAMU_PeakParms_SingleDonor1434_Asystole: Texas A&M University (TAMU) 1.5-hr Human Induced Pluripotent Stem Cell (iPSC)-derived Cardiomyocytes Calcium (Ca+2) Flux Assay for Cardiotoxicity: Asystole (quiescence of beating) (AID 2284328)
# How it was run: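 Average Ca2+-flux peak frequency (beats/s) was recorded in single-donor iPSC-derived cardiomyocytes after 90 min exposure (0.2–100 uM final, 0.5% DMSO). Asystole POD set as EC95 against DMSO, no preprocessing.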
# [12] = CCTE_Deisenroth_DEVTOX-GLR_legacy_CellCount: (Legacy) Viability Assessment in CCTE's DevTox GLR-Endo Assay, Deisenroth Lab (AID 2284331; active = hit-call score of the fitted dose curve at least 0.9, where 1 is the maximum; inactive = score below 0.9); settings: actives raise or lower the signal
# How it was run: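 Nuclei count by fluorescence high-content imaging (5 fields/well) after 48 h differentiation of RUES2-GLR cells. Two exposures, 24 h apart; 1 nM - 200 uM series; n=4. Bidirectional fit vs DMSO.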
# [13] = IUF_NPC1_cytotoxicity_72hr: Cytotoxicity Assessment at 72 hours in the Leibniz Research Institute for Environmental Medicine (IUF) Neural Progenitor Cell Proliferation Assay (NPC1) (AID 2284332);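 note: rising LDH signal means more cytotoxicity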
# How it was run: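 Spheres of primary human neural progenitors are plated one per well on day 0 in growth-factor medium and dosed at once. After three days at 37C, supernatant LDH is measured fluorimetrically via resazurin reduction.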
# [14] = CCTE_Mundy_HCI_iCellGluta_NOG_NeuronCount: CCTE's Neurite Outgrowth Assay in iCellGluta cells for Neuron Count, Mundy Lab (AID 2284340);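 note: cells fixed about 48 h after compound addition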
# How it was run: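 Neuron count read by automated high-content imaging of Hoechst 33342 and betaIII-tubulin/Alexa Fluor-488 labelling in human iPSC glutamatergic neurons. Activity fitted relative to DMSO.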
# [15] = tested on: SRY-box transcription factor 17 (SOX17) Protein Expression, Deisenroth Lab, SOX17 (gene 64321); assay: CCTE_Deisenroth_DEVTOX-GLR_legacy_Sox17: (Legacy) CCTE's DevTox GLR-Endo Assay Evaluation of SRY-box transcription factor 17 (SOX17) Protein Expression, Deisenroth Lab (AID 2284341; active = hit-call score of the fitted dose curve at least 0.9, where 1 is the maximum; inactive = score below 0.9); settings: actives raise or lower the signal
# How it was run: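 RUES2-GLR human pluripotent cells, seeded 24 h, then differentiated 48 h in defined media with two chemical exposures 24 h apart (1 nM - 200 uM, 10 points). Sox17+ fraction from high-content fluorescence imaging; bidirectional fit versus 0.2% DMSO.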
# [16] = CCTE_Mundy_HCI_iCellGluta_NOG_NeuriteCount: CCTE's Neurite Outgrowth Assay in iCellGluta cells for Neurite Count, Mundy Lab (AID 2284342);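 note: chemical exposure about 48 hours starting 2 hours after plating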
# Method: CCTE_Mundy_HCI_iCellGluta_NOG is a multiplexed, cell-based-readout assay that uses iCell GlutaNeurons from FUJIFILM Cellular Dynamics, Inc. (FCDI), human glutamatergic enriched neurons derived from induced pluripotent stem (iPS) cells, with measurements taken at 50.33 hours after chemical dosing in a microplate: 96-well plate.CCTE_Mundy_HCI_iCellGluta_NOG_NeuriteCount is one of four components of the CCTE_Mundy_HCI_iCellGluta_NOG assay. It measures neurite outgrowth related to number of neurites using High Content Imaging of fluorescently labelled markers.Data from the assay component CCTE_Mundy_HCI_iCellGluta_NOG_NeuriteCount was analyzed at the endpoint CCTE_Mundy_HCI_iCellGluta_NOG_NeuriteCount in the positive analysis fitting direction relative to DMSO as the negative control and baseline of activity. Using a type of morphology reporter, loss-of-signal activity can be used to understand developmental effects.
# Exposure starts 2 hours post-plating by adding 10 ul of the working solution to 90 ul of media in the wells for a 1/10 dilution. Forty-eight hours after chemical treatment cells are fixed by direct addition of 100 ul of warm (37C) Dulbecco's phosphate buffered saline (DPBS) fixative solution containing 8% paraformaldehyde, 8% sucrose, and 0.1% of 3 mg/ml Hoechst 33342 into each well. Primary antibodies are prepared by dilution in Immunocytochemical Staining Buffer (ISB), 10X Dulbecco's PBS, 0.1% Saponin, 5% Bovine Serum Albumin, 0.5% NaN3 (Sodium Azide) and betaIII-tubulin (rabbit anti-betaIII-tubulin, 1:800) followed by Alexa Fluor-488 secondary (1:500) to label neuronal cell bodies and neurites. A Cellomics ArrayScan VTi HCS Reader is used for automated image acquisition and analysis of neurite outgrowth.
# [17] = tested on: Brachyury (BRA) Protein Expression, Deisenroth Lab, TBXT (gene 6862); assay: CCTE_Deisenroth_DEVTOX-GLR_legacy_Bra: (Legacy) CCTE's DevTox GLR-Endo Assay Evaluation of Brachyury (BRA) Protein Expression, Deisenroth Lab (AID 2284329; active = hit-call score of the fitted dose curve at least 0.9, where 1 is the maximum; inactive = score below 0.9)
# How it was run: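 Human pluripotent RUES2-GLR line was exposed twice during 48 h differentiation to a 10-point series, 1 nM - 200 uM. Fraction of Bra-positive cells was scored by imaging against pluripotent baseline and fitted after 0.2% DMSO subtraction.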
smiles,measurement,setting,value
CCCCC(CC)COC(=O)CC(C(=O)OCC(CC)CCCC)S(=O)(=O)O (stereo not drawn),outcome,[1],inactive
same,AC50,IYD (gene 389434),41.5 µM (active)
same,AC50,[2],62.2 µM (active)
same,AC50,SRD5A2 (gene 6716),75.3 µM (active)
same,AC50,[3],73 µM (active)
same,AC50,[4],78.2 µM (active)
same,outcome,[5],inactive
same,AC50,[6],74.5 µM (active)
same,AC50,[7],14.9 µM (active)
same,AC50,[8],77.8 µM (active)
same,AC50,SERPINA7 (gene 6906),1.95 µM (active)
Cc1cc(NC(=O)C(=O)O)cc(C)c1Oc1ccc(O)c2c1CCC2,outcome,[6],inactive
same,outcome,[8],inactive
same,AC50,SERPINA7 (gene 6906),0.667 µM (active)
CCCCOC(=O)CCCCCCCCC(=O)OCCCC,outcome,[2],inactive
same,outcome,[9],inactive
same,outcome,SRD5A2 (gene 6716),inactive
CCOC(=O)C(C)(C)Oc1ccc(Cl)cc1,AC50,SERPINA7 (gene 6906),24.9 µM (active)
CC(=O)Oc1ccccc1C(=O)O,outcome,[10],inactive
same,outcome,[11],inactive
same,outcome,[12],inactive
same,outcome,[13],inactive
same,outcome,[14],inactive
same,outcome,[15],inactive
same,outcome,[16],inactive
same,AC50,SERPINA7 (gene 6906),22.8 µM (active)
C=CCOC(=O)c1ccccc1C(=O)OCC=C,AC50,SERPINA7 (gene 6906),19.5 µM (active)
CCCCCCCCCCC,outcome,[2],inactive
same,outcome,[9],inactive
same,outcome,SRD5A2 (gene 6716),inactive
OC[C@@H](O)[C@@H](O)[C@H](O)[C@H](O)CO,outcome,[1],inactive
same,outcome,[2],inactive
same,outcome,[9],inactive
same,outcome,SRD5A2 (gene 6716),inactive
same,outcome,[13],inactive
same,outcome,[5],inactive
same,outcome,[7],inactive
same,outcome,[8],inactive
same,outcome,[16],inactive
CCOc1ccc2c(c1)C(C)=CC(C)(C)N2,outcome,[11],inactive
O=C(O)CCCCC(=O)O,outcome,[11],inactive
O=c1[nH]cc(F)c(=O)[nH]1,outcome,[11],inactive
same,AC50,[17],16.5 µM (active)
same,AC50,[12],5.95 µM (active)
same,AC50,[15],8.47 µM (active)
CCCc1cc(=O)[nH]c(=S)[nH]1,outcome,[3],inactive
same,outcome,[11],inactive
same,outcome,[17],inactive
same,outcome,[12],inactive
same,outcome,[6],inactive
same,outcome,[7],inactive
same,outcome,[8],inactive
same,outcome,[15],inactive
